Source: PubChem BioAssay
PostGolgi ctrl – growth inhibition of yeast control strain, primary screen, counter-screen for post-Golgi transport modulator project; efflux-deficient yeast background strain, growth absorbance A615, 16 h; inhibition, % at 10 µM; 98,000 compounds, 5% hits
CYP2C9 activ – human CYP2C9 activators, primary screen, biochemical, luminescence | Cytochrome P450 2C9 (Homo sapiens), P11712 | recombinant CYP2C9, luciferin-H conversion; stronger effect = higher value; factor 1 = untreated enzyme, 0 = blocked | activation factor at 5 µM | 96,000 compounds, 1.4% hits | AID 1024, 2008;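 active = activation factor of 2 or more for CYP2C9 at a 5 µM dose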;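 also: 0 = sulfaphenazole-blocked wells and 1 = vehicle-only wells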
CYP2C19 inh – blockers of cytochrome P450 2C19 activity – biochemical, luminescence, ADME assay, primary screen; AID 778, 2007; 96,000 compounds, 21% hits; CYP2C19 Supersomes, luciferin-H EGE luminescence, 30 min; inhibition, % at 5 µM; P33261;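 active = CYP2C19 inhibition above a set limit at 5 µM in the primary screen, cut at about 50% in these data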;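 also: plate controls were negative control wells for no effect and 2.5 mM tranylcypromine positive control for full effect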
Target sequence (P33261 whole entry, looked up): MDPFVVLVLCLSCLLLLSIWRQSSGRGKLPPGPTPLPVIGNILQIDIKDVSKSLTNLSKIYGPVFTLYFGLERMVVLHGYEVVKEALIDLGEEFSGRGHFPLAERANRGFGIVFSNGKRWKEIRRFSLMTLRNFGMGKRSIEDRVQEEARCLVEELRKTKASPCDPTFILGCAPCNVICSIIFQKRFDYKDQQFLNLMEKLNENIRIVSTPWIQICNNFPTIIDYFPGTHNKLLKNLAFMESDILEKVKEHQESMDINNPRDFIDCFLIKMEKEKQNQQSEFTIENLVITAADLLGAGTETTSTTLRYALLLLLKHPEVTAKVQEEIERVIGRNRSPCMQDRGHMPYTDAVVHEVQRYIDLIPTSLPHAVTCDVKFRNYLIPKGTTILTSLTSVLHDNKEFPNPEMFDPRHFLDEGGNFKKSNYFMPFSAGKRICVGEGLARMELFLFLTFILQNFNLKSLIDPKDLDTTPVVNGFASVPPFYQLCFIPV
CYP2C9 inh – blockers of cytochrome P450 2C9 activity – biochemical, luminescence, ADME assay, primary screen; inhibition, % at 5 µM; CYP2C9 Supersomes, luciferin-H conversion; 96,000 compounds, 20% hits; P11712;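 active = blocking of liver enzyme CYP2C9 beyond about 50% at 5 µM, limit read from the data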
CYP2C19 act – human CYP2C19 activators, primary screen, biochemical, luminescence; activation factor at 5 µM; Cytochrome P450 2C19 (Homo sapiens), P33261; recombinant CYP2C19, luciferin-H EGE luminescence; stronger effect = higher value; 0 = fully inhibited enzyme, 1 = untreated enzyme; 96,000 tested, under 10 active;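 active = activation factor of at least 2 at 5 µM in the primary screen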;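 also: 0 = wells with 2.5 mM tranylcypromine and 1 = vehicle-only wells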
PostGolgi yeast – phenotypic screen on post-Golgi transport, primary screen; post-Golgi transport phenotypic cell assay; inhibition, % at 10 µM; 98,000 compounds, 0.9% hits;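 also: yeast cells grown in 1536-well plates; yeast grown about 18 h at 30C before absorbance read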
* = called active by the depositor; . = not tested or not shown. Only some compounds are listed: those with a hit (about 32% of all), similar ones and a draw of the others. Rule as the data show it, unless noted: active = inhibition above about 30%; inactive = the rest.

SMILES	PostGolgi ctrl	CYP2C9 activ	CYP2C19 inh	CYP2C9 inh	CYP2C19 act	PostGolgi yeast
CC1CCc2c(C(=O)N3CCN(S(=O)(=O)c4cccs4)CC3)csc2C1 (stereo not drawn)	24	0.2	78*	77*	0.2	-11
O=C1C2C(c3ccccc3)C=CC(c3ccccc3)C2C(=O)N1CCO (stereo not drawn)	.	0.3	99*	74*	0	.
COc1ccc(Nc2nc(-c3sc(N)nc3C)cs2)cc1	7	0.2	78*	80*	0.2	-14
O=C(O)c1ccccc1C(=O)N1CC=C(c2ccccc2)CC1	14	1.1	-16	-6	1.2	3
COc1cccc(C2CC(c3ccccc3)n3ncnc3N2)c1 (stereo not drawn)	-3	0.8	51*	24	0.5	-1
CCCCCCCCOC(=O)C1=C(C)Nc2nnnn2C1c1cccs1 (stereo not drawn)	79*	0.1	76*	94*	0.2	18
O=C(CCn1c(=O)c2sccc2n(CC(=O)NCc2ccco2)c1=O)NCc1ccccc1	14	0.4	21	61*	0.8	0
O=C(Nc1cccc(F)c1)C1C2C=CC3(CN(CCCN4CCOCC4)C(=O)C13)O2 (stereo not drawn)	-5	1.1	-9	-7	1.1	-2
CCOC(=O)CNC(=O)c1sc2ncnc(N3CCc4ccccc4C3)c2c1C	19	0	79*	98*	0.2	10
COc1ccc(S(=O)(=O)Nc2ccc3c(c2)OCCO3)cc1Cl	9	0.1	99*	93*	0	13
CCn1c(CSc2nc(C)cc(C)n2)nnc1SCC(=O)N1CCCc2ccccc21	8	1.7	47	-74	0.5	21
CC(C)(C)c1ccc(OCC(=O)OCCNC(=O)c2cccnc2)cc1	18	0.6	41	40	0.6	-3
O=C(NC(C(=O)N/N=C/c1c2ccccc2cc2ccccc12)c1n[nH]c(=O)c2ccccc12)c1ccccc1 (stereo not drawn)	18	0.6	36	43	0.6	-2
C=CCn1c(SCC(=O)c2ccc(NS(=O)(=O)c3ccccc3)cc2)nnc1-c1cccs1	11	0	58*	97*	0.4	6
COc1ccc(-c2noc(CCC(=O)N3CCN(Cc4ccccc4)CC3)n2)cc1	8	0	94*	95*	0.1	-6
CC1CCN(C(=O)COC(=O)c2cc(Cl)cc(Cl)c2N)CC1	16	2.3*	46	-133	0.5	-1
COC(=O)c1cccc(NC(=O)CN2CCOCC2)c1	5	0.7	12	26	0.9	0
COc1ccc(-c2cc(C(F)(F)F)nc(SCC(=O)Nc3sc4c(c3C#N)CCC4)n2)cc1	3	0.3	28	68*	0.7	19
Cc1ccc(C=NCc2ccncc2)c(O)c1	-5	0.3	76*	72*	0.2	10
COc1ccc(NC(=O)c2ccc(-n3cccn3)nc2)c(OC)c1	10	1	1	2	1	-20
CC(C)Nc1nc2n(c(=O)n1)CCN2C(C)C	3	1.3	-22	-28	1.2	3
CCc1ccc(C(=O)CSC2=C(C#N)C(c3ccco3)C(C(C)=O)=C(C)N2)cc1 (stereo not drawn)	15	0.2	48	76*	0.5	2
CCCOC(=O)CSC1=C(C#N)C(c2ccccc2Cl)CC(=O)N1 (stereo not drawn)	25	0	95*	96*	0.1	1
O=C(CSc1nc2ccccc2o1)NC(=O)NCc1ccco1	14	0.8	51*	25	0.5	16
CCCCc1cc2c(c(NC(=O)CC)n1)c(=O)oc1ccccc12	1	0.9	10	15	0.9	-7
SMILES	PostGolgi ctrl	CYP2C9 activ	CYP2C19 inh	CYP2C9 inh	CYP2C19 act	PostGolgi yeast
COc1ccc(-c2cc(C3CC3)nc3sc(C#N)c(N)c23)cc1	63*	0.4	57*	59*	0.4	6
COc1cc(C(=O)NCCOc2cc(C)cc(C)c2)c(Br)c(OC)c1OC	14	1.1	86*	-8	0.1	-5
O=C(CSc1nc2ccccc2o1)c1cc2ccccc2oc1=O	-1	.	.	.	.	-4
CCOc1cc2oc(=O)c3c(c2cc1Cl)CCC3	1	0.8	14	20	0.9	7
CC(=O)Nc1nc(CC(=O)c2ccccc2)cs1	.	1.1	65*	-11	0.3	.
CCOc1ccc(-c2nc(N)ncc2Oc2cccc(OC)c2)c(O)c1	27	1	1	-4	1	0
CCN(CC)CCOC(=O)C1(c2ccccc2)CCCC1	-6	1	4	0	1	4
O=C(CSc1ccccc1)Nc1cccc(NC(=O)c2ccco2)c1	1	0.6	36	44	0.6	-3
CCOC(=O)c1ccc(NS(=O)(=O)c2ccc(SC)cc2)cc1	18	0.5	0	46	1	-14
CCOc1ccc(NS(=O)(=O)c2ccc(NS(=O)(=O)c3ccc(SC)cc3)cc2)cc1	-1	0.1	35	87*	0.7	8
C=CCn1c(NC(=O)c2ccc(Br)o2)c(C(=O)OCC)sc1=S	2	0.1	25	88*	0.7	4
COc1ccccc1-c1cc(C(=O)N/N=C/C=C/c2ccccc2[N+](=O)[O-])c2ccccc2n1	9	0.3	21	66*	0.8	-7
CN(C)/C=C(/C(=O)c1ccc(Cl)cc1Cl)S(=O)(=O)c1ccc(Cl)cc1	8	0	80*	95*	0.2	-3
O=C(Cn1cc([N+](=O)[O-])cn1)Nc1nc2ccccc2s1	0	0.9	12	5	0.9	-5
Cc1nc2c(-c3ccc(F)cc3)c(C)nn2c(C)c1CCC(=O)N1CCN(c2ccccc2)CC1	18	0.4	50*	56*	0.5	-3
c1ccc(Cn2nnnc2C(c2cccs2)N2CCSCC2)cc1 (stereo not drawn)	8	.	.	.	.	2
Cc1nc2c([nH]c3ccc(Br)cc32)s1	18	1.1	2	-10	1	6
Clc1nc2sccn2c1/C=N/n1cnc2ccccc21	14	0.8	25	21	0.7	-2
CCOC(=O)c1c(C)[nH]c(C(=O)CSc2nc3ccccc3o2)c1C	-1	0.7	8	34	0.9	-2
Cc1cccc(NC(=O)Cc2cccs2)n1	10	1	12	-4	0.9	2
